Consider 56 compounds from PubChem BioAssay AID2685 (National Center for Advancing Translational Sciences (NCATS), 2010).

SMILES strings stand for the structures. Hit rate of the full screen: of about 320,000 compounds, about 2,100 (0.66%) were called active. Inconclusive results (about 53%) are left out. Calls come from the whole dose curve; as a rule, active = well fitted inhibition curve with a large enough effect in the signal ratio, with a control signal flat (not every such curve was filed as active); inconclusive = small, poorly fitted or top-dose-only effect, or effect the other way, or a change in a side signal; inactive = flat fitted curve, though single readings scatter; the % refers to the signal ratio. The list comes from a sample in which actives are over-represented; it also holds similar structures and randomly drawn compounds.
Potency is the fitted concentration of half-maximal effect.

This assay can be described thus: qHTS Assay for Lipid Storage Modulators in Drosophila S3 Cells.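 For cell number change: cells counted by Cell Tracker Red CMTPX staining in the red channel.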 For lipid storage change, negative = inhibition: % is set by controls: 0 for no effect and ±100 for the full control effect. Particulars: BODIPY lipid droplet fluorescence, 18-24 h, cells fed with added oleic acid; cell number change: measured here: cell count max response; series mostly up to 46.1 µM; lipid storage change, negative = inhibition: at the top concentration. Put shortly: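 Laser-scanning cytometry quantifies lipid droplet accumulation (500–530 nm total intensity; droplet/cell object ratio) in oleic acid-fed (400 uM added) Drosophila S3 cells treated with a concentration series. 20 uM Triacsin C defined 100% inhibition.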
For orientation: qHTS replaces the single test concentration by a dilution series.
Turning to `O=C(c1ccccc1)N1CCN(c2ccccc2F)CC1`, the result was inactive. With `COc1ccc([N+](=O)[O-])cc1NC(=O)c1cccnc1`, the compound was called inactive and the cell number change was 9.82%. Consider `Clc1ccc(-n2ncc3c(NCc4cccnc4)ncnc32)cc1Cl`, for which the Potency was 13 µM (active) and the cell number change is -22.6%. In the case of `COc1cc(C(=O)O)ccc1OCC(=O)N1CCOCC1`, the “lipid storage change, negative = inhibition” value was -14.9% (inactive) and the cell number change was determined as -12%. Turning to `CCN(CC)CCCN(C(=O)Cn1nnc(-c2ccc(OC)c(OC)c2)n1)C(C(=O)NC(C)(C)C)c1ccc(F)cc1` (stereo not given), the “lipid storage change, negative = inhibition” value was -9.11% (inactive) and the cell number change was -0.835%. On to `CN1CCN(C(c2ccc(Br)cc2)c2cc(Cl)c3cccnc3c2O)CC1` (stereo not given), for which the Potency was 20.6 µM (active) and the cell number change is 5.13%. As for `O=C(N1CCCCC1)C12CC3CC(CC(C3)C1)C2`, the “lipid storage change, negative = inhibition” value is 0.667% (inactive) and the cell number change is -0.102%. Turning to `Cc1c(C(=O)O)sc2nc(CSc3ncc(C(F)(F)F)cc3Cl)[nH]c(=O)c12`, the “lipid storage change, negative = inhibition” value was 3.11% (inactive) and the cell number change is 6.43%. Take `CCn1c(=NC(=O)c2ccc(S(=O)(=O)N3CCOCC3)cc2)sc2cccc(OC)c21`: the Potency was 16.4 µM (active) and the cell number change is 4.06%. `CCOC(=O)CN1NC2(CCC(C(C)(C)C)CC2)NC1=S` (stereo not given): the “lipid storage change, negative = inhibition” value is -2.81% (inactive) and the cell number change is 0.162%. As to `COC(=O)c1c(NC(=O)c2cccnc2Cl)sc(C(=O)N(C)C)c1C`, the “lipid storage change, negative = inhibition” value was 20.4% (inactive) and the cell number change was determined as 7.02%.

With `Oc1ccc[n+](CCCCC[n+]2cccc(O)c2)c1`, the “lipid storage change, negative = inhibition” value is -6.79% (inactive) and the cell number change worked out at -10%. In the case of `O=C(NCc1ccc2c(c1)OCO2)c1ccc(Br)s1`, the “lipid storage change, negative = inhibition” value was 18.6% (inactive) and the cell number change was 15.1%. Turning to `CCCCn1c(-c2ccc(C(C)(C)C)cc2)nc2cc3[nH]c(=O)c(C(C)C)nc3cc21`, the result was inactive and the cell number change was -12.9%. With `O=C(Nc1cnccn1)Nc1cccc(Cl)c1Cl`, the “lipid storage change, negative = inhibition” value is -1.85% (inactive) and the cell number change was -0.957%. Turning to `CC(NC(=O)c1ccc(Br)cc1)C(=O)NC1=NCCS1` (stereo not given), the cell number change is 5.62% and the lipid storage change, negative = inhibition was -5.54% [at 9.22 µM] (inactive). As for `COc1ccc(C2c3[nH]c4ccccc4c3CCN2Cc2cccn2-c2ncccn2)cc1C` (stereo not given), the Potency was 16.4 µM (active) and the cell number change is -1.91%.

As for `COc1cccc(-n2c(SCC(=O)OC(C)C)nnc2-c2cccnc2)c1`, the call was inactive. Consider `O=[N+]([O-])c1ccc(NC(=S)N2CCOCC2)cc1`, for which the “lipid storage change, negative = inhibition” value is -4.46% (inactive) and the cell number change was determined as -10.6%. Consider `COc1cccc(CN2CCN(C3CCN(c4ccccc4C)CC3)CC2CCO)c1` (stereo not given), for which the “lipid storage change, negative = inhibition” value was -8.75% (inactive) and the cell number change was found to be -24%.

With `COc1ccc(N2CCN(C(=O)CN3C(=O)NC4(CCCCCC4)C3=O)CC2)cc1`, the Potency is 5.8 µM (active) and the cell number change is -6.83%. For `Cc1nn(-c2ccccc2)c(=S)n1-c1ccccc1`, in that order: 32.6 µM (active) and -7.47%. For the compound `COc1cccc(N2C(=O)C3CCCN3C2c2cccs2)c1` (stereo not given), the “lipid storage change, negative = inhibition” value was -10.3% (inactive).

Regarding `COc1ccc(/C=C2\N=C(C)N(c3ccc4ccccc4c3)C2=O)cc1OC`, the Potency is 5.17 µM (active) and the cell number change was 14.3%. Turning to `O=C(N/N=C/c1cn(-c2ccccc2)nc1-c1ccccc1)c1ccco1`, the outcome was inactive. In the case of `Cc1cc(N2CCN(c3ccccc3)CC2)n2cc(-c3ccccc3)nc2n1`, the call was inactive and the cell number change is 0.751%.

Turning to `O=C(NNc1nc2c(F)cccc2s1)c1cc(=O)c2ccccc2o1`, the “lipid storage change, negative = inhibition” value was -15% (inactive) and the cell number change is -1.04%. Turning to `COc1ccc(NS(=O)(=O)c2ccc(C)c(C(=O)N(C)Cc3ccc(OC)cc3OC)c2)cc1`, the lipid storage change, negative = inhibition was -11.3% [at 0.0737 µM] (inactive). As for `COc1cnc(-c2ccccc2)nc1Oc1ccccc1C`, the Potency is 5.17 µM (active) and the cell number change stood at -26.8%.

`CC1=CN2C(=N)/C(=C/c3ccc(C)o3)C(=O)N=C2S1`: the compound was classed as inactive and the cell number change is -10.7%.

Take `O=C(O)CC(C(=O)Nc1ccc(F)cc1)C1CCCO1` (stereo not given): the “lipid storage change, negative = inhibition” value was -20.6% (inactive) and the cell number change is -13.3%.

In the case of `Nc1ccc(S(=O)(=O)NC2=NCCCCC2)cc1`, the “lipid storage change, negative = inhibition” value was -2.11% (inactive) and the cell number change was found to be 11.2%. Taken in the same sequence, the figures for `CCOc1cccc(OCCn2cnc3ccccc3c2=O)c1` were 5.79% (inactive) and 10.8%. Taken in the same sequence, the figures for `O=C1[C@@H]2[C@H](C(=O)N1n1cnnc1)[C@H]1C=C[C@@H]2C1` were 6.88% (inactive) and 1.74%.

Consider `Cn1c(=O)c2sccc2n2c(CCCC(=O)Nc3ccc(F)cc3F)nnc12`, for which the Potency is 9.2 µM (active) and the cell number change is -23.8%.

Consider `CC1CCCCN1Cc1c(O)ccc2c(=O)c(-c3ccc(Cl)cc3Cl)coc12` (stereo not given), for which the “lipid storage change, negative = inhibition” value was 0.45% (inactive) and the cell number change was -3.44%. Take `Cc1cc(C(=O)NCc2ccccc2)no1`: the “lipid storage change, negative = inhibition” value was -20.2% (inactive). As to `Cc1noc(C)c1S(=O)(=O)N(CC(=O)O)c1ccc2c(c1)OCO2`, the “lipid storage change, negative = inhibition” value was 11.7% (inactive).

In the case of `COc1ccccc1Cn1c(C(C)C)nc2ccccc21`, the “lipid storage change, negative = inhibition” value was 0.143% (inactive) and the cell number change was 8.07%. For `Cc1ccc(C)c(S(=O)(=O)N2CCN(C(=O)c3ccc(C)s3)CC2)c1`, in that order: -9.47% (inactive) and 6.27%. For `COc1ccc(NC(=O)CSc2nc3ccccc3nc2N2CCCC2)cc1`, in that order: -20.6% (inactive) and -11.5%. `CC(=O)N1CCN(c2nc3ccc([N+](=O)[O-])cc3s2)CC1`: the outcome was inactive and the cell number change is -3.82%. `CCCn1c(=N)c(C(=O)NC2CCCC2)cc2c(=O)n3cccc(C)c3nc21`: the “lipid storage change, negative = inhibition” value is -0.957% (inactive) and the cell number change was determined as -9.76%. On to `CN(C)c1ccc(/C=N/NC(=O)c2ccc(CN3C(=O)c4cccc5cccc3c45)cc2)cc1`, for which the “lipid storage change, negative = inhibition” value was 13% (inactive) and the cell number change is 10.4%.

Regarding `CSc1nsc(SCC(=O)Nc2nncs2)n1`, the “lipid storage change, negative = inhibition” value was 1.82% (inactive) and the cell number change is 10.5%. Taken in the same sequence, the figures for `O=C(CCCn1c(=O)c2sccc2n(CC(=O)NCC2CCCO2)c1=O)NCc1ccco1` (stereo not given) were 8.98% (inactive) and 3.33%. As for `O=C(NCc1cccs1)NC1CCCCC1`, the “lipid storage change, negative = inhibition” value was -1.33% (inactive) and the cell number change worked out at 3.84%. For the compound `O=C(Nc1nnc(-c2cccs2)o1)C1CC1`, the “lipid storage change, negative = inhibition” value is -0.337% (inactive) and the cell number change turned out to be -5.18%.

Regarding `CC(C)(C)c1ccc(OCCC(=O)OCC(=O)Nc2cccnc2Cl)cc1`, the “lipid storage change, negative = inhibition” value is -4.76% (inactive) and the cell number change stood at -11.9%. With `NNC(=O)c1ccc2[nH]c3c(c2c1)CCCC3`, the “lipid storage change, negative = inhibition” value was 6.92% (inactive) and the cell number change stood at 7%.

Take `CN(CC(=O)Nc1ccc(N2CCOCC2)cc1)CC(=O)Nc1ccc(N2CCOCC2)cc1`: the “lipid storage change, negative = inhibition” value was 6.32% (inactive) and the cell number change is -8.37%. Turning to `O=C(NCc1ccc2[nH]c3c(c2c1)CCCC3)c1ccc(S(=O)(=O)N2CCCCC2)cc1`, the “lipid storage change, negative = inhibition” value is 1.09% (inactive) and the cell number change came to -10.5%. Consider `COCCn1nnnc1C(c1ccc(OC)cc1)N1CCN(C(=O)c2ccco2)CC1` (stereo not given), for which the outcome was inactive and the cell number change worked out at 10.8%.

Turning to `COc1ccc(CNC(=O)CN2C(=O)NC3(CCCCCC3)C2=O)cc1OC`, the “lipid storage change, negative = inhibition” value was -22.1% (inactive) and the cell number change turned out to be -8.33%. Regarding `COCCNC(=O)CC(NS(=O)(=O)c1ccc(NC(C)=O)cc1)C(C)C` (stereo not given), the Potency is 5.8 µM (active) and the cell number change amounted to -2.55%. Consider `Cc1ccc(C=Nc2ccccc2C(N)=O)o1`, for which the “lipid storage change, negative = inhibition” value was 8.66% (inactive) and the cell number change was determined as -8.21%.
